As usually defined, the inhibition is the drop in the measured response relative to a control, in per cent.

The campaign covered roughly 220,000 compounds. About 910 (0.41%) were called active. The sample as a whole holds a higher share of actives than the screen did. Results with a measured potency or affinity are listed apart. A number with no mark means an inactive call.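 The calls were made as follows: active = primary inhibition above the hit cutoff, then over 50% inhibition at one or more dose response concentrations (cut at about 23% in these data, passing the limit was not always enough); inconclusive = conflicting primary data, or primary hits not chosen for dose response; inactive = low primary inhibition, or under 50% at every dose.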

Aminopeptidase N (Plasmodium falciparum (isolate 3D7)), sequence (O96935 whole entry, looked up): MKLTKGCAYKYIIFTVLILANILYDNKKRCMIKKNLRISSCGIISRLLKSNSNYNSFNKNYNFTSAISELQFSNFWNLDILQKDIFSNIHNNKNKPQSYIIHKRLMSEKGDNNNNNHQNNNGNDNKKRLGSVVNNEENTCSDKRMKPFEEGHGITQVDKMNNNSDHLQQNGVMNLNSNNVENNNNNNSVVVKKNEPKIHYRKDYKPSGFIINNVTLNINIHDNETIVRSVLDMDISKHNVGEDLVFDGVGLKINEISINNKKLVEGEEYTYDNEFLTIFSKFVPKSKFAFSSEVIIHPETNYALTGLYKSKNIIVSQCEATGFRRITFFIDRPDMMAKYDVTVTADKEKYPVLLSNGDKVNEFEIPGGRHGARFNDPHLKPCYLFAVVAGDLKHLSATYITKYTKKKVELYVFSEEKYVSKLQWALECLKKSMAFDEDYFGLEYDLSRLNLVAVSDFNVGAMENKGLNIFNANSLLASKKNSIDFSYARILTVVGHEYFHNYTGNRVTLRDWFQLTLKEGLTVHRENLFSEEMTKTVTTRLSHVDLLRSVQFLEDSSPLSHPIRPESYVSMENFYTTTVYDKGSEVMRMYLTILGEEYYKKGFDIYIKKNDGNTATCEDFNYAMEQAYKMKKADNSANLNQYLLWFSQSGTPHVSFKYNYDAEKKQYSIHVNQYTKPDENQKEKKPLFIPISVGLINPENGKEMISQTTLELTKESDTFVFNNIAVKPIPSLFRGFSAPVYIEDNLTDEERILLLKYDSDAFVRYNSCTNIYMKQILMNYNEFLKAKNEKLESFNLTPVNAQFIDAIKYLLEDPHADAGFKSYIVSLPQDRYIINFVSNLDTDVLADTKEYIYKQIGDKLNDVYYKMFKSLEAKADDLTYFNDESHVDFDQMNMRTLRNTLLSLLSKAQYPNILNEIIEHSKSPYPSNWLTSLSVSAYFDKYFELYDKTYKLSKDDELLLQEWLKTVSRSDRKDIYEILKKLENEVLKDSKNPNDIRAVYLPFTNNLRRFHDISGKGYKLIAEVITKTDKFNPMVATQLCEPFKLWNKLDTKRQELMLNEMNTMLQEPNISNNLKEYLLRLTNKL

The assay concerns the target Aminopeptidase N (Plasmodium falciparum (isolate 3D7)) (UniProt O96935). Description: P. falciparum M1AAP inhibitors, biochemical, fluorogenic H-Leu-NHMec substrate, 1536-well (AID 1445).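 Also: plate controls were DMSO full reaction for no effect and no enzyme background for full effect.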 The note with it: recombinant M1AAP, H-Leu-NHMec fluorogenic kinetic assay; at 30 µM, hits give high values unless noted.
With `CCCCc1nc(Cl)c(C#N)c2c1CSC(C)(C)C2`, the inhibition is 0.12%. With `CC12CC(NC(=O)N1CCc1ccccc1)c1ccccc1O2` (configuration not stated) the figure was 4.6%; with `Cc1cc(C)cc(-n2cccc2/C=C2/C(=N)N3C(=NC2=O)SN=C3S(C)(=O)=O)c1`, 18.4%. With `CCn1c(=O)c(C(=O)NNS(=O)(=O)c2ccc(C)cc2)c(O)c2ccccc21` the figure was 5.97%. For `Cc1ccc(NC(=O)Nc2ccc(F)cc2F)c(OC(F)F)c1`, the inhibition is -3.74%. Then `CCN1CCN(C(=O)C2CCN(Cc3cc(Cl)ccc3O)CC2)CC1`, with 0.1%; and `CCOC(=O)CSCC(=O)Nc1nnc(-c2cccc([N+](=O)[O-])c2)s1`, with 2.17%. Then `CCOC(=O)N1CCC(NC(=O)c2ccc3c(c2)sc2nc(-c4ccccc4)cn23)CC1`, with 31.7%; and `Cc1ccc(C(=O)/C=C2/NC(=O)CS2)cc1`, with 17.7%. Then `OCCC1CN(Cc2c(F)cccc2Cl)CCN1C1CCCC1` (configuration not stated), with -1.58%; and `COc1ccccc1N(C)S(=O)(=O)c1ccc(C(=O)OCC(=O)NCc2ccco2)cc1`, with -0.82%; and `CC(C)C(C)NC(=O)CSc1nc2scc(-c3ccco3)c2c(=O)n1-c1ccccc1` (configuration not stated), with 4.78%. Take `CCOC(=O)c1cc(-c2cccc([N+](=O)[O-])c2)n[nH]1`: the inhibition was 0.83%. With `C=CCOc1c2ccc(C(=O)NCc3ccc(OC)cc3)cc2nn1C` the figure was 15.3%. With `CCOc1ccc(/C=C2\SC(=S)N(Nc3ccccc3)C2=O)cc1OC` the figure was 1.22%; with `COC(=O)CN1C(=O)C2(C(C#N)=C(N)Oc3cc(C)oc(=O)c32)c2ccccc21` (configuration not stated), 1.21%; with `O=C(NCc1cccnc1)C(=O)NCC(c1ccco1)N1CCOCC1` (configuration not stated), 11.1%. With `CCOc1[nH]n(-c2ccccc2)c(=O)c1C=Nc1ccccc1` the figure was 7.67%. As for `C/C(=N\O)c1cc(Cl)cc(Cl)c1O`, the inhibition is 10.5%. With `CCCCCn1c(NC2CCCCC2)nc2c1c(=O)[nH]c(=O)n2C` the figure was 9.39%; with `Cc1nn(-c2ccccc2)c(C)c1/C=N/NC(=O)c1cc(C23CC4CC(CC(C4)C2)C3)[nH]n1`, 8.14%; with `Cc1occc1C(=O)N/N=C/c1ccccn1`, 3.01%.

Regarding `COc1ccccc1NS(=O)(=O)c1ccc(O)c(C(=O)OCC(=O)Nc2ccccc2F)c1`, the inhibition is -2.66%. With `C=CCNC(=O)c1ccc([N+](=O)[O-])c(Cl)c1` the figure was 1.78%. Regarding `Cc1cc2c(c(SCC(N)=O)n1)C(=O)OC2`, the inhibition is 0.63%. With `COc1ccc(OC)c(C2=NOC(C(=O)Nc3cccnc3)C2)c1` (configuration not stated) the figure was 7.85%; with `Cc1ccc(S(=O)(=O)c2c(C)nn(C(C)(C)C)c2OC(=O)c2ccc(Br)o2)cc1`, 19.6%; with `CCOC(=O)CC1C(=O)NCCN1C(=O)c1cc2c(=O)n3ccccc3nc2s1` (configuration not stated), -1.82%. Then `COc1ccc(C)cc1-n1nnnc1SC/C(O)=C(\C#N)c1nc2ccccc2[nH]1`, with -0.98%. On to `CC(NC(=S)Nc1ccc(F)cc1)C(c1cccs1)N1CCOCC1` (configuration not stated), for which the inhibition was 1.91%. With `CC(C)S(=O)(=O)C1=NSC2=NC(=O)/C(=C\c3ccc(-c4cccc(C(=O)O)c4)o3)C(=N)N21` the figure was 17.7%. With `Cc1cc2c(C)c(C)c(=O)[nH]c2cc1N` the figure was 25.2% (active); with `C=CCn1c(-c2ccccc2[N+](=O)[O-])n[nH]c1=S`, -1.25%. Then `CN1CCc2c(sc3c2C(=O)NC(c2cccs2)N3)C1` (configuration not stated), with 11.5%.

Regarding `Cc1cc(C)cc(NC(=O)C(OC(=O)c2cccs2)c2ccccc2)c1` (configuration not stated), the inhibition is 3.45%. With `CN1C(=O)C(C(=O)NC(C)(C)C)C2c3ccccc3OC13CCCCC23` (configuration not stated) the figure was 24.3% (active). With `COc1ccc(S(=O)(=O)n2nc(OC(=O)c3cccs3)cc2NC(=O)c2cccs2)cc1` the figure was 3.59%; with `Cc1ccc(C(=O)NC(=S)Nc2ccc(CN3CCCCC3)cc2)c(C)c1`, 5.24%.

Consider `CCn1c(CCNC(=O)c2cccs2)nnc1SCC(=O)Nc1ccc(Cl)cc1`, for which the inhibition is 2.16%. Then `O=C(OCc1cc([N+](=O)[O-])cc2c1OCOC2)c1ccc2ccccc2n1`, with -2.61%; and `O=C1NCCCC1C(=O)N/N=C/c1cccc(Cl)c1` (configuration not stated), with -7.25%; and `CCOC(=O)Cc1nnc(NC(=O)CSc2nnc3c4ccccc4n(C(C)C)c3n2)s1`, with 10.5%. Consider `CCc1nnc(NC(=O)C2CCCN(c3nc(C)cc(C)n3)C2)s1` (configuration not stated), for which the inhibition is 3.57%.

On to `CCOc1ccc(C(=O)N(CN2CCCC2=O)c2ccccc2)cc1`, for which the inhibition is 2.27%. For `COc1ccc(-c2nc(CSCC(=O)N3CCN(c4cccc(C)c4)C(C)C3)c(C)o2)cc1OC` (configuration not stated), the inhibition was 23.8% (active). As to `CSc1ncc(Cl)c(C(=O)Nc2nnc(SC)s2)n1`, the inhibition is 12.7%. Then `Cc1nc2ccccc2c2oc(C(=O)NC3CC3)cc12`, with 1.86%; and `Cc1ccc(C)c(N(C)C(=O)c2cc3c(=O)[nH]c4ccc(C)cc4c3s2)c1`, with -2.28%.

Consider `O=C(O)c1ccccc1C(=O)c1ccc(Sc2ccc(Cl)cc2)c([N+](=O)[O-])c1`, for which the inhibition was 17.6%. Then `CCOC(=O)c1ccc(NC(=O)CNS(=O)(=O)c2ccccc2)cc1`, with 2.05%. Then `CCCN(CCC)C1CC(=O)N(Cc2ccccc2)C1=O` (configuration not stated), with 4.78%.

Regarding `CSc1ncc(Cl)c(C(=O)Nc2nnc(SC/C=C/c3ccccc3)s2)n1`, the inhibition was 30%. In the case of `CCOC(=O)c1ccc(NC(=O)CSc2nc3ncccc3[nH]2)cc1`, the inhibition is 15.1%.

Consider `COc1ccc(NC(=O)CSc2nnc(-c3ccccc3C)n2C)cc1`, for which the inhibition was 27.4% (active). With `CC1CN(C(=O)c2cc(S(=O)(=O)N3CCCC3)c(Cl)cc2Cl)CC(C)O1` (configuration not stated) the figure was -2.85%; with `Oc1ccc(-c2nc(=S)[nH][nH]2)cc1`, 44.3%; with `Cc1cnc(C)c(N2CCC(C(=O)NCc3cccs3)CC2)n1`, 3.94%. As for `COc1ccc(S(=O)(=O)N2CCC(C(=O)NCCc3ccccc3)CC2)cc1OC`, the inhibition was -1.88%.

Regarding `CCOP(=O)(OCC)c1nc(-c2ccc(Cl)cc2Cl)oc1N1CCCCC1`, the inhibition is 10.7%. With `Oc1[nH]c2ccccc2c1/C=N/N1CCCCC1` the figure was -0.99%.

Consider `Cc1nc2sc3c(c2c(=O)o1)CCC3`, for which the inhibition was 7.65%. With `Cc1nc(CC(=O)Nc2nc(C(C)(C)C)cs2)cs1` the figure was 13.3%. Then `COc1ccc(N2CCN(CC(=O)Nc3nnc(-c4ccccc4)s3)CC2)cc1`, with 23.4% (active); and `O=C(Nc1ccc(C(=O)NN2C(=O)c3ccccc3C2=O)cc1)c1ccccc1`, with 8.25%. Then `O=c1[nH]c2ccc(Cl)cc2c(-c2ccccc2)c1SC(=S)N1CCOCC1`, with 44%; and `C=CCn1c(=NC(=O)CC)n(C)c2ccccc21`, with 0.56%; and `Cc1ccc(OCc2ccc(C(=O)Nc3nc4ccccc4n3Cc3ccccc3)o2)c([N+](=O)[O-])c1`, with 4.13%. Regarding `COc1ccc2cc3cc(C(=O)NCC4COc5ccccc5O4)oc3nc2c1` (configuration not stated), the inhibition was 3.66%.

For the compound `COc1ccccc1C(=O)Nn1c(C2CCC2)nc2ccccc2c1=O`, the inhibition was 28.5%. Then `Cc1ccc(-c2cc(NC(=O)CSc3n[nH]c(N)n3)n(-c3ccccc3)n2)cc1`, with 3.01%; and `O=S(=O)(Nc1ncnc2sc3c(c12)CCC3)c1ccc2ccccc2c1`, with 27.9% (active). With `O=C(O)CC(NC(=O)C(c1ccccc1)c1ccccc1)c1ccc(F)cc1` (configuration not stated) the figure was -1.82%; with `CC(=O)Nc1ccc(S(=O)(=O)N2CCC(NC(=O)C(Cc3cccn3C)NC(C)=O)CC2)cc1` (configuration not stated), -2.05%; with `O=C1NN(c2ccccc2)C(=O)/C1=C/c1ccc(-c2ccc(Cl)c(C(=O)O)c2)o1`, 32.2%. Regarding `COc1ccc(C(=O)N2CCC(n3c(C)nc4cc(F)ccc43)CC2)cc1`, the inhibition is -1.13%. Then `CC(Cc1cccs1)NC(=S)Nc1ccc(Cl)c(Cl)c1` (configuration not stated), with -3.88%. With `CSc1cc(-c2ccccc2)n(C)c(=O)c1C#N` the figure was 3.47%; with `O=C(CSc1nnc(-c2ccccc2)n1C1CCCCC1)Nc1ccc(S(=O)(=O)Nc2ccccn2)cc1`, 1.56%; with `O=C1c2oc3ccccc3c(=O)c2C(c2cccs2)N1CCCN1CCOCC1` (configuration not stated), 16.3%. With `O=Cc1ccc(-c2ccc(C(=O)O)cc2)o1` the figure was 7.72%. Turning to `Cn1cnc2c(N/N=C/c3cccs3)ncnc21`, the inhibition is 7.29%.

On to `COc1cc(/C=C2\SC(=S)N(C(C(=O)O)c3ccccc3)C2=O)cc(OC)c1OC` (configuration not stated), for which the inhibition was 18.4%. With `O=c1ccc2ccc(Oc3ccc([N+](=O)[O-])cc3[N+](=O)[O-])cc2o1` the figure was 11.5%; with `O=C(c1cccs1)c1ccc(-c2cccs2)s1`, 15.2%; with `CSc1ccc(Cl)c(C(=O)NC2CCCC2)c1`, 1.66%. With `COc1ccc(C(=O)CSc2cc(C)nc(SCC(=O)c3ccc(C)cc3)n2)cc1` the figure was 12.2%; with `Cc1ccc(COc2ccccc2-c2cc(C(=O)N/N=C/c3cccnc3)[nH]n2)cc1`, 4.58%; with `O=S(=O)(Nc1nc2ccccc2[nH]1)c1ccccc1`, 1.84%.

For `COC(=O)c1cccc(Nc2nc(-c3cccnc3)nc3ccccc23)c1`, the inhibition is 0.67%. Then `CCN1CCN(CC(=O)N/N=C/c2ccc(F)cc2F)CC1`, with 15.6%. Then `CC(c1ccccc1)n1c(Cn2ncc3ccccc3c2=O)n[nH]c1=S` (configuration not stated), with 7.12%; and `CC(=O)c1ccc(NC(=O)c2ccc3nc(-c4ccco4)c(-c4ccco4)nc3c2)cc1`, with 10.9%.

Source of the values: PubChem BioAssay AID1445 (SRMLSC, 2008).
